{"source": "PubChem BioAssay (NCI)", "note": "“And” between values parts separate entries of the source, which are not always exact repeats. Equal entries are not always repeated. Compounds without any hit were thinned out: in the full panel of roughly 83,000, 20% have a hit.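 Treatment: one concentration, 48 hours, 96-well format. Scoring: percent growth, with anything below 10 considered active.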 Some structures have more than one record in an assay (separate samples or runs), and their calls can disagree. The source made the active and inactive calls."}
{"system": "A549/ATCC NSCLC", "assay": "NCI-60 one-dose screen, 48 h (100 = growth as untreated, 0 = no growth, -100 = all killed)", "conditions": "1 µM", "protocol": "(§1) Growth inhibition of the A549/ATCC human Non-Small Cell Lung tumor cell line is measured as a screen for anti-cancer activity. Cells are grown in 96 well plates and exposed to the test compound for 48 hours. Compounds are tested at a single concentration, which is 10^-5 M for most compounds. The reported endpoint is percent growth (GI% or GIPRCNT), where numbers from 0 - 100% represent growth inhibition, and numbers from -100% - 0 represent cell death. For example, a value of 40 represents 60% growth inhibition. A value of 0 means no net growth occurred over the course of the experiment. A value of -40 indicates 40% of cells at the beginning of the experiment died by the end of the experiment. A value of -100 means all cells are dead at the end of the experiment.\n(§2) NCI-60 Human Tumor Cell Lines Screen was performed using the standard one-dose NCI protocol, which is described in more detail at https://dtp.cancer.gov/discovery_development/nci-60/default.htm.\n(§3) Compounds with GIPRCNT values below 10 were considered active. Activity score was based on GIPRCNT using the following formula: […]\n(§4) Score is 0 for GIPRCNT values of 100 or above, 50 for GIPRCNT values of 0, and 100 for GIPRCNT values of -100."}
{"smiles": "CNC(=O)c1cc(Oc2ccc(CC(=O)Nc3cc(C(C)(C)C)nn3C)cc2)ccn1", "growth": "71.2% (inactive)"}
{"system": "A549/ATCC NSCLC", "assay": "NCI-60 one-dose screen, 48 h (100 = growth as untreated, 0 = no growth, -100 = all killed)", "conditions": "10 µM", "protocol": "as §1, §2, §3, §4"}
{"smiles": "CNC(=O)c1cc(Oc2ccc(CC(=O)Nc3cc(C(C)(C)C)nn3C)cc2)ccn1", "growth": "67.2% (inactive)"}
{"smiles": "COc1ccc(Cl)cc1C(=O)NCCc1ccc(S(=O)(=O)NC(=O)NC2CCCCC2)cc1", "growth": "99.8% (inactive) and 103% (inactive)"}
{"smiles": "CC#C[C@]1(O)CC[C@H]2[C@@H]3CCC4=CC(=O)CCC4=C3[C@@H](c3ccc4c(c3)OCO4)C[C@@]21C", "growth": "66.7% (inactive)"}
{"system": "A549/ATCC NSCLC", "assay": "NCI-60 one-dose screen, 48 h (100 = growth as untreated, 0 = no growth, -100 = all killed)", "conditions": "10 µM unless noted", "protocol": "as §1, §2, §3, §4"}
{"smiles": "Cc1nn(-c2ccc(Cl)cc2)c2ncnc(N/N=C/c3ccccc3O)c12", "growth": "9.46% (active) and 12.8% (inactive)"}
{"smiles": "O=C1C2=C(C(=O)c3ccccc31)C(O)(S(=O)(=O)O)C(O)(S(=O)(=O)O)C1N=CC=CC21", "note": "(stereo not given)", "growth": "35.8% (inactive) and 22.1% (inactive)"}
{"smiles": "Cc1ccc(NCSc2ccc(Cl)cc2)cc1", "growth": "62% (inactive) and 63.7% (inactive)"}
{"smiles": "O=C1OC(Oc2ccc(Br)cc2)(c2ccccc2)c2ccccc21", "note": "(stereo not given)", "growth": "82.6% (inactive) and 88% (inactive)"}
{"smiles": "Nc1nc(SC/C=C/CCl)c2[nH]cnc2n1", "growth": "95.4% (inactive) and 103% (inactive)"}
{"smiles": "O=C(O)CCCCc1ccc([N+](=O)[O-])cc1", "growth": "97.6% (inactive) and 102% (inactive)"}
{"smiles": "Nc1ccc2ccc(N)cc2c1", "growth": "82.5% (inactive)"}
{"smiles": "CCCCCCCCCCCCCCCc1cc(O)ccc1N", "growth": "89.3% (inactive) and 99.8% (inactive)"}
{"smiles": "O[C@H](c1cc(C(F)(F)F)nc2c(C(F)(F)F)cccc12)[C@@H]1CCCCN1", "growth": "56.9% (inactive) and 67.1% (inactive)"}
{"smiles": "CCCCCCCCCCCCOc1ccccc1C=O", "growth": "93.3% (inactive)"}
{"smiles": "CN(Cc1ccccc1)Cc1ccccc1", "growth": "96.7% (inactive)"}
{"smiles": "O=C1OC2(c3ccccc31)c1ccc(O)c(O)c1Oc1c2ccc(O)c1O", "growth": "105% (inactive)"}
{"smiles": "c1ccc2cc(C[n+]3ccn(Cc4ccc5ccccc5n4)c3)ccc2c1", "growth": "37.3% (inactive) and 59.3% (inactive)"}
{"smiles": "C#CCN(C)Cc1ccccc1", "growth": "102% (inactive) and 101% (inactive)"}
{"smiles": "CC(/C=N/N1C(=O)c2ccccc2C1=O)c1ccccc1", "note": "(stereo not given)", "growth": "88.3% (inactive)"}
{"smiles": "O=C(N/N=C/c1ccccc1)N/N=C/c1ccccc1", "growth": "102% (inactive) and 104% (inactive)"}
{"smiles": "S=C(S)N1CCCC1", "growth": "70.6% (inactive) and 58.4% (inactive)"}
{"smiles": "OCCN1CCN(CCCN2c3ccccc3Sc3ccc(Cl)cc32)CC1", "growth": "69.8% (inactive) and 93.3% (inactive)"}
{"smiles": "CN1CCN(Cc2occc(=O)c2O)CCN(C)CCN(Cc2occc(=O)c2O)CC1", "growth": "93.2% (inactive) and 12.3% (inactive)"}
{"smiles": "NC(=S)NN=C1CCC(C2CCCCC2)CC1", "note": "(stereo not given)", "growth": "94% (inactive) and 99.5% (inactive)"}
{"smiles": "N#CC(C#N)=C/C=C/c1cccc([N+](=O)[O-])c1", "growth": "34.1% (inactive) and 10.2% (inactive)"}
{"smiles": "COc1cc2c(c(OC)c1OC)-c1ccc(OC)c(=O)cc1[C@@H](NC(C)=O)CC2", "growth": "12.3% (inactive) and 44.9% (inactive)"}
{"smiles": "COc1cc2nc(N3CCC[C@@H](NC(=O)C4COc5ccccc5O4)C3)nc(N)c2cc1OC", "note": "(stereo not given in full)", "growth": "95.7% (inactive) and 93.9% (inactive)"}
{"smiles": "CC1=C(/C=C/C(C)=C/C=C/C(C)=C/C=N/NC(=S)NC(=S)N/N=C/C=C(C)/C=C/C=C(C)/C=C/C2=C(C)CCCC2(C)C)C(C)(C)CCC1", "growth": "17.3% (inactive) and 3.05% (active)"}
{"smiles": "Cn1cnc([N+](=O)[O-])c1Sc1ncnc2nc[nH]c12", "growth": "82% (inactive) and 107% (inactive)"}
{"smiles": "C[N+](C)(C)CN1C(=O)c2ccccc2C1=O", "growth": "99.8% (inactive)"}
{"smiles": "CC(C)CNC(=O)c1ccccc1C(=O)NC1(C(=O)NCC(C)C)CCCC1", "growth": "95.7% (inactive) and 107% (inactive)"}
{"smiles": "C/C(=N\\NC(=O)c1ccncc1)c1ccccc1O", "growth": "36.4% (inactive) and 40% (inactive)"}
{"smiles": "Oc1c(Cl)cc(Cl)cc1Sc1cc(Cl)cc(Cl)c1O", "growth": "62.5% (inactive) and 8.2% (active) and 88.4% (inactive)"}
{"smiles": "ClC/C=C/CSc1ncnc2nc[nH]c12", "growth": "101% (inactive) and 104% (inactive)"}
{"smiles": "CCN(CC)CCC(CNc1c2ccc([N+](=O)[O-])cc2nc2cc(OC)c(OC)cc12)c1ccccc1", "note": "(stereo not given)", "growth": "-6.05% (active) and -93.9% (active)"}
{"smiles": "COc1cc(Nc2nc3ccccc3nc2NS(=O)(=O)c2ccc(NC(=O)c3ccc(C)c(OC)c3)cc2)cc(OC)c1", "growth": "50.2% (inactive) and -9.71% (active)"}
{"smiles": "O=C(O)CSCc1nc2ccccc2[nH]1", "growth": "110% (inactive)"}
{"system": "A549/ATCC NSCLC", "assay": "NCI-60 one-dose screen, 48 h (100 = growth as untreated, 0 = no growth, -100 = all killed)", "conditions": "30 µM", "protocol": "as §1, §2, §3, §4"}
{"smiles": "CNC(=O)c1cc(Oc2ccc(CC(=O)Nc3cc(C(C)(C)C)nn3C)cc2)ccn1", "growth": "80.8% (inactive)"}
{"system": "A549/ATCC NSCLC", "assay": "NCI-60 one-dose screen, 48 h (100 = growth as untreated, 0 = no growth, -100 = all killed)", "conditions": "100 µM", "protocol": "as §1, §2, §3, §4"}
{"smiles": "COc1ccc(Cl)cc1C(=O)NCCc1ccc(S(=O)(=O)NC(=O)NC2CCCCC2)cc1", "growth": "57.9% (inactive)"}
{"smiles": "CC#C[C@]1(O)CC[C@H]2[C@@H]3CCC4=CC(=O)CCC4=C3[C@@H](c3ccc4c(c3)OCO4)C[C@@]21C", "growth": "-19.7% (active)"}
